This is an account of results in PubChem BioAssay (NCATS).

Each structure is given as a SMILES string. Values joined by “and” are separate entries in the source; they are usually repeats but may differ in a detail not shown here. Equal entries are not always repeated. Records with an inconclusive call do not appear. A number with no mark means an inactive call. Active and inactive are the calls of the source.

Thyroid hormone receptor beta (Homo sapiens), sequence (P10828 whole entry, looked up): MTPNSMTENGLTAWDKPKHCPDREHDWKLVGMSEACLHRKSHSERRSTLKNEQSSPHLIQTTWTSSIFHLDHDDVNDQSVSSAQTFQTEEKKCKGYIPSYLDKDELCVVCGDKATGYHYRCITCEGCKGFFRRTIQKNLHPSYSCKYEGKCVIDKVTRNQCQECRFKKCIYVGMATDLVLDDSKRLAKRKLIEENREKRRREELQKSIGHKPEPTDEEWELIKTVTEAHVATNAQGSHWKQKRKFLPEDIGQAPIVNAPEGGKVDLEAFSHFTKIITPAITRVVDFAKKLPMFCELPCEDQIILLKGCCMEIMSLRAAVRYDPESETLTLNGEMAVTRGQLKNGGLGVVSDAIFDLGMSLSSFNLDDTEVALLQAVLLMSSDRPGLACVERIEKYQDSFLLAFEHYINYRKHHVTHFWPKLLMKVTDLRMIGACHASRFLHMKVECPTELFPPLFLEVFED

The first assay addresses Thyroid hormone receptor beta (Homo sapiens) (UniProt P10828). Kind of assay: qHTS assay for small molecule antagonists of thyroid hormone receptor beta signaling (AID 588547; active = well fitted inhibition curve with a large enough effect in the signal ratio, with a control signal flat, not every such curve was filed as active; the % refers to the signal ratio;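 also: cells stimulated with 0.4 nM T3 agonist during compound exposure; % is scaled to controls: 0 for no effect and ±100 for the full control effect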). Conditions: TR-UAS-bla HEK293, beta-lactamase ratio, antagonist mode, 18 h. The essentials:
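TR-UAS-bla GripTite HEK293 cells in 2% charcoal/dextran FBS medium; compounds 0.59 nM to 92 uM with T3 at 0.4nM final, 18 h at 37 C. Beta-lactamase read by CCF4 fluorescence (460/530 nm); Hill fits gave IC50 and efficacy.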
For orientation: In qHTS, concentration-response curves come from the screen itself.
Regarding `CC(C)OC(=O)Nc1cccc(Cl)c1`, the activity change % (negative = inhibition) is 12.8%.

On to `CCCCSP(=O)(SCCCC)SCCCC`, for which the activity change % (negative = inhibition) is -17.4%.

Take `CCS(=O)CCSP(=O)(OC)OC` (configuration not stated): the activity change % (negative = inhibition) is -3.19%.

With `COP(N)(=O)SC` (configuration not stated), the activity change % (negative = inhibition) is 12.1% and -8.42%.

For `CC(C)(C)C(=O)C(Oc1ccc(Cl)cc1)n1cncn1` (configuration not stated), the activity change % (negative = inhibition) is -2.73% and -13.2%.

In the case of `CC(C)N1C(=O)c2ccccc2NS1(=O)=O`, the activity change % (negative = inhibition) was -1.01%.

As to `O=C(O)COc1cc(Cl)c(Cl)cc1Cl`, the activity change % (negative = inhibition) was 7.44%.

For `CNC(=O)CSP(=S)(OC)OC`, the activity change % (negative = inhibition) was -15.4% and 6.49%.

Take `N#Cc1c(Cl)cccc1Cl`: the activity change % (negative = inhibition) is -4.17%.

As for `COc1nc(NC(C)C)nc(NC(C)C)n1`, the activity change % (negative = inhibition) is 0.677%.

For the compound `CNC(=O)Oc1ccccc1OC(C)C`, the activity change % (negative = inhibition) was 16.1%.

System in another assay: not listed separately
The assay can be described thus: qHTS assay for small molecule agonists of the antioxidant response element (ARE) signaling pathway (AID 651741; active = well fitted activation curve with a large enough effect in the signal ratio; the % refers to the signal ratio; also: potency is read from the fitted curve at half-maximal effect; as to activation: % of control where 0% means no effect). The following applies: HepG2 ARE-bla reporter, beta-lactamase FRET ratio, 16 h; series mostly up to 96 µM. An outline of the steps:
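CellSensor ARE-bla HepG2 cells (2,000/well) carrying ARE-driven beta-lactamase, exposed 16 h at 37 C. LiveBLAzer B/G FRET substrate added for 2 h at room temperature; fluorescence intensity read.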
`CC(C)OC(=O)Nc1cccc(Cl)c1`: the Potency entry is “inactive”.

As for `CCS(=O)CCSP(=O)(OC)OC` (configuration not stated), the Potency entry is “inactive”.

Turning to `COP(N)(=O)SC` (configuration not stated), the Potency entry is “inactive”.

On to `CC(C)(C)C(=O)C(Oc1ccc(Cl)cc1)n1cncn1` (configuration not stated), for which the Potency entry is “inactive”.

For the compound `CC(C)N1C(=O)c2ccccc2NS1(=O)=O`, the Potency result was “inactive”.

As to `CNC(=O)CSP(=S)(OC)OC`, the Potency result is “inactive”.

For the compound `N#Cc1c(Cl)cccc1Cl`, the Potency result is “inactive”.

In the case of `COc1nc(NC(C)C)nc(NC(C)C)n1`, the Potency entry is “inactive”.

As for `CCc1cccc(C)c1N(C(=O)CCl)C(C)COC` (configuration not stated), the Potency is 24.3 µM (active).

As for `CNC(=O)Oc1ccccc1OC(C)C`, the Potency result is “inactive”.

System in another assay: not listed separately
Kind of assay: qHTS assay for small molecule activators of the p53 signaling pathway (AID 651743; active = well fitted activation curve with a large enough effect in the signal ratio, not every such curve was filed as active; the % refers to the signal ratio; also: % of control where 0% means no effect). Conditions: HCT-116 p53RE-bla, beta-lactamase FRET ratio, 16 h; activation: stronger effect = higher value. An outline of the steps:
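p53RE-bla HCT-116 cells carrying a beta-lactamase reporter under p53 response elements were exposed to compounds for 16 hours at 37 C. Reporter activity read as fluorescence after 2 hours at room temperature with LiveBLAzer B/G FRET substrate.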
For the compound `CC(C)OC(=O)Nc1cccc(Cl)c1`, the activation was 1.93%.

Take `CNC(=O)Oc1cccc2c1OC(C)(C)O2`: the activation was 0.009%.

For `CCCCSP(=O)(SCCCC)SCCCC`, the activation is -2.51%.

On to `CCS(=O)CCSP(=O)(OC)OC` (configuration not stated), for which the activation was -0.772%.

As for `COP(N)(=O)SC` (configuration not stated), the activation is 0.404% and 2.15%.

On to `CC(C)(C)C(=O)C(Oc1ccc(Cl)cc1)n1cncn1` (configuration not stated), for which the activation was -0.546% and 1.4%.

Consider `CC(C)N1C(=O)c2ccccc2NS1(=O)=O`, for which the activation is 2.08%.

Regarding `CCC(=O)Nc1ccc(Cl)c(Cl)c1`, the activation was 4.6%.

On to `N#Cc1c(Cl)cccc1Cl`, for which the activation is -3.69%.

Turning to `COc1nc(NC(C)C)nc(NC(C)C)n1`, the activation was -5.88%.

As for `CCc1cccc(C)c1N(C(=O)CCl)C(C)COC` (configuration not stated), the activation is -2.17%.
